Source: PubChem BioAssay AID686979 (National Center for Advancing Translational Sciences (NCATS), 2013)
Out of some 420,000 compounds screened, about 50,000 (12%) were called active. Roughly 26% stayed inconclusive and do not appear here. This is one part of a sample in which actives are shown more often than they occur. The call rests on the fitted dose curve; in most records, active means well fitted inhibition curve with a large enough effect; inconclusive means small, poorly fitted or top-dose-only effect; inactive means flat fitted curve, though single readings scatter.

Assay: qHTS for Inhibitors of human tyrosyl-DNA phosphodiesterase 1 (TDP1): qHTS in cells in presence of CPT; further: nearly all actives have a fitted effect of over 55% in size
Details: chicken DT40 Tdp1-/-;hTDP1 cells + 20 nM CPT, ATP luminescence, 48 h; series mostly up to 46.2 µM; activity change, negative = growth inhibition: at the top concentration
Method in brief: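 Chicken DT40 Tdp1-/- cells stably complemented with human TDP1 were seeded at 400 cells/well in medium containing 20 nM camptothecin, exposed to pin-transferred compounds, and grown at 37 °C for at least 48 hr. Viability was read as ATP luminescence.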
On the % scale 0 is the no-effect control and ±100 the full control effect; potency means the concentration at half of the fitted maximal effect.

SMILES | activity change, negative = growth inhibition | Potency
CCn1nc(C)c(NC(=O)/C=C/c2ccc(OC)c(COc3ccc(Br)cc3)c2)c1C | – | 16.4 µM (active)
Cc1c(CNCCc2ccccc2)c(C(=O)O)c(C)n1-c1ccccc1 | -21.1% (inactive) | –
O=C(CSc1nnc(Cn2cnc3ccccc32)o1)c1ccccc1 | – | 11.6 µM (active)
CCOc1ccc(N/C=C/C(=O)c2ccccc2)cc1 | -25.2% (inactive) | –
Cc1ccc(CN2CCN(c3ccccc3Cl)CC2)o1 | -0.0371% (inactive) | –
CCOC(=O)CN1C(=O)C(O)(CC(=O)c2ccccn2)c2ccccc21 (stereo not drawn) | – | 5.8 µM (active)
Cc1ccc(Cn2c(C)nc3c(c2=O)c2nc4ccccc4nc2n3Cc2ccco2)cc1 | – | 25.9 µM (active)
O=C(Oc1ccc(C(=S)N2CCOCC2)cc1)c1ccc(F)cc1 | -2.14% (inactive) | –
CSCCC(NS(=O)(=O)c1ccc(C)cc1)C(=O)N1CCCC1 (stereo not drawn) | 1.59% (inactive) | –
CC(=O)Nc1cccc(-c2ccnc3c2CC(C)(C(=O)NCc2ccco2)O3)c1 (stereo not drawn) | – | 1.03 µM (active)
S=C(NCc1ccc(Cl)cc1)NC1CCCCC1 | -20.8% (inactive) | –
O=C(NCCc1ccccc1)C1CC1 | 1.38% (inactive) | –
COc1ccc(C(=O)CSc2nnc(-c3ccco3)o2)cc1 | -1.34% (inactive) | –
CC(OC(=O)c1cc2ccccc2o1)C(=O)Nc1ccc(N2CCOCC2)cc1 (stereo not drawn) | -2.49% (inactive) | –
CCOC(=O)C(Cc1ccc(N)cc1)N1C(=O)c2ccccc2C1=O (stereo not drawn) | -20.1% (inactive) | –
CC(C)(C)c1ccc(C(=O)NCc2ccco2)cc1 | -21.9% (inactive) | –
O=C(NCc1nnnn1-c1ccc(Cl)cc1)c1ccc([N+](=O)[O-])o1 | – | 18.4 µM (active)
O=C(/C=C/c1ccc(Cl)cc1)N1CCN(c2ccccc2[N+](=O)[O-])CC1 | -6.66% (inactive) | –
CCOc1ccc(Cn2nnc(C(=O)NCc3ccccc3)c2N)cc1 | 25% (inactive) | –
Cc1ccc(-c2cc(C(=O)NN)n[nH]2)o1 | – | inactive
O=C(CCC(=O)c1ccccc1)NCc1cccc(C(F)(F)F)c1 | -19% (inactive) | –
CCCCn1c(SCc2ncc(-c3ccccc3)o2)nc2cc(S(N)(=O)=O)ccc21 | – | 11.6 µM (active)

SMILES | activity change, negative = growth inhibition | Potency
CC1CCN(c2nc3c(c(=O)[nH]c(=O)n3C)n2CCCc2ccccc2)CC1 | – | 16.4 µM (active)
Cc1ccc(NC(=O)CCN2C(=O)c3ccccc3C2=O)cc1C | -4.36% (inactive) | –
CC(C)c1nnc(NC(=O)COC(=O)/C=C/c2ccc([N+](=O)[O-])cc2)s1 | -4.05% (inactive) | –
CCCNC(=O)c1cc(C2CCCCN2S(=O)(=O)c2cn(C)cn2)on1 (stereo not drawn) | -22.3% (inactive) | –
COc1ccc(OC)c(-n2nnc3c(sc4nc(C)c(Br)c(C)c43)c2=O)c1 | -1.52% (inactive) | –
Cc1nn(C)c(C)c1NS(=O)(=O)c1ccc(OC(F)(F)F)cc1 | – | 23.1 µM (active)
COC(=O)c1ccc2c(c1)S(=O)(=O)NC2C (stereo not drawn) | 7.67% (inactive) | –
CCOC(=O)N1CCN(C(=O)CSc2nc(C)nc3c2c(=O)n(C)c(=O)n3C)CC1 | -4.74% (inactive) | –
CCOc1ccc(NS(=O)(=O)c2ccc(C(=O)NCC3CCCO3)cc2)cc1 (stereo not drawn) | -27.2% (inactive) | –
CC(C)(C)c1ccc(C(=O)C[n+]2cccc3cc(Cl)ccc32)cc1 | – | 5.01 µM (active)
COc1ccc(S(=O)(=O)NCCCc2ccccc2)cc1 | -18.6% (inactive) | –
O=C(CN1CCN(S(=O)(=O)c2ccc(F)cc2)CC1)NC1CC1 | -0.247% (inactive) | –
O=C(COC(=O)C1CC2CCCC(C1)C2=O)NC(=O)c1ccccc1 (stereo not drawn) | -16.9% (inactive) | –
CC1(Oc2ccccc2-c2ccno2)CCN(Cc2ccc(-c3ccccc3)o2)C1 (stereo not drawn) | – | 25.9 µM (active)
CC1CCC2(CC1)NC(=O)N(CC(=O)NCc1ccco1)C2=O (stereo not drawn) | 2.42% (inactive) | –
CC(C)(C)CC(=O)Nc1nnc(SCC(=O)NCc2cccs2)s1 | -18.8% (inactive) | –
COc1ccc(CCNc2nc(-c3ccc(Cl)cc3)cc(C(F)(F)F)n2)cc1OC | – | 23.1 µM (active)
CC1CN(Cc2nc3c(c(=O)n(C)c(=O)n3C)n2Cc2cccc(Cl)c2)CC(C)O1 (stereo not drawn) | -16.9% (inactive) | –
CCOc1ccc(NC(=O)CN(Cc2ccccc2)S(=O)(=O)c2ccc(Cl)cc2)cc1 | -28.2% (inactive) | –
Cc1ccc(C)c(S(=O)(=O)n2cnc3ccccc32)c1 | -2.59% (inactive) | –
O=C(O)CN(Cc1ccco1)S(=O)(=O)c1ccc(F)cc1 | 2.84% (inactive) | –
CC1CC(=O)N(CC(=O)Nc2cccc(Cl)c2)c2ccccc2S1(=O)=O (stereo not drawn) | -20.5% (inactive) | –

SMILES | activity change, negative = growth inhibition | Potency
O=C(O)C1CCN1C1CCCCC1 (stereo not drawn) | 1.27% (inactive) | –
CCCCC(c1nnnn1CS(=O)(=O)c1ccc(C)cc1)N1CCC(C(N)=O)CC1 (stereo not drawn) | -8.84% (inactive) | –
CCOC(=O)N1CCC(N(CCOC)C(=O)Nc2ccc(C)c(C)c2)CC1 | -22.5% (inactive) | –
COc1cc(/C=C/c2ccc(/C=C/c3cc(OC)c(OC)c(OC)c3)cc2)cc(OC)c1OC | -24.1% (inactive) | –
Nc1ncnc2c1ncn2[C@@H]1O[C@H](C(=O)N2CCSC2)[C@@H](O)[C@H]1O | -29.7% (inactive) | –
Cc1ccccc1NC(=O)Cn1c(=O)n(Cc2ccco2)c(=O)c2ccc(C(=O)NC3CCCC3)cc21 | -7.3% (inactive) | –
CC(C)[C@H]1CC[C@@H](C)C[C@H]1O | 31.4% (inactive) | –
O=C(COC(=O)c1ccc(N2CCCC2=O)cc1)c1ccc(OC(F)F)cc1 | -3.15% (inactive) | –
COc1ccc(C(CC(=O)c2ccccc2)S(=O)(=O)c2ccccc2)cc1 (stereo not drawn) | – | 23.1 µM (active)
COCCN(C(=O)COC(=O)Cc1cccc(OC)c1)c1c(N)n(Cc2ccccc2)c(=O)[nH]c1=O | 0.869% (inactive) | –
C[N+]1(CC(=O)c2cccs2)CCOCC1 | -8.52% (inactive) | –
CCOC(=O)N1CCN(C(=O)c2ccc3nc4cc(Cl)ccc4c(=O)n3c2)CC1 | -27.5% (inactive) | –
CC(C)(C)C(=O)NC1CC2CCCC(C1)N2C(=O)Nc1ccccc1F (stereo not drawn) | 3.31% (inactive) | –
Cc1nc2cccnc2nc1C | 10.8% (inactive) | –
COc1ccc(C(CC(=O)N2CCN(c3ccccc3)CC2)c2c(O)cc(OC)cc2OC)cc1 (stereo not drawn) | -12% (inactive) | –
CC1CCC(CN2CCN=C2N(C)C)CC1 (stereo not drawn) | – | 8.2 µM (active)
CCCCn1c(N)c(N(CCOC)C(=O)COc2c(C)cccc2C)c(=O)[nH]c1=O | -13.4% (inactive) | –
COc1ccc(CCNC(=O)CCCCCNC(=O)N2CCn3c2nc2ccccc23)cc1OC | -9.27% (inactive) | –
O=C(CNC(=O)N1CC(=O)Nc2ccccc21)Nc1ccc(Br)cc1F | 6.9% (inactive) | –
CN(C)N=Nc1ccc2nc[nH]c2c1 | -13.5% (inactive) | –
COc1ccc(N2CCN(C3=NS(=O)(=O)C(c4cccc(Br)c4)=C3C)CC2)cc1 | -29.2% (inactive) | –
CC(=O)OCc1cc2cc(C)ccc2[nH]c1=O | -29.4% (inactive) | –

SMILES | activity change, negative = growth inhibition | Potency
O=C(c1cn2ccccc2n1)N1CCc2c([nH]c3ccccc23)C1c1ccccn1 (stereo not drawn) | -7.37% (inactive) | –
O=C(Nc1ccc(N2CCOCC2)c(Cl)c1)c1ccc(S(=O)(=O)N2CCOCC2)cc1 | -19.1% (inactive) | –
CCN(CC)c1ccc(NC(=O)Cn2nc3c(cc2=O)CCCC3)c(C)c1 | -21.6% (inactive) | –
Cc1ccc(Sc2ccncc2S(N)(=O)=O)cc1 | 3.01% (inactive) | –
COc1cc(CCN=Cc2ccccc2O)c([N+](=O)[O-])cc1OC | 9.53% (inactive) | –
CCc1nn(CC(=O)N2CCN(c3cccc(C(F)(F)F)c3)CC2)c(=O)c2cc3occc3n12 | -19.3% (inactive) | –
CCS(=O)(=O)N1CCN(C(=O)c2cccs2)CC1 | 18.7% (inactive) | –
COc1ccccc1C(=O)OCC(=O)Nc1cccc(S(=O)(=O)NC2=NCCCCC2)c1 | -3.79% (inactive) | –
Oc1ccc(Br)cc1/C=N/Nc1ccccn1 | – | 1.64 µM (active)
CCOc1ccccc1N(CC)C(=O)c1cc2ccc3cccnc3c2[nH]1 | – | 5.8 µM (active)
COc1ccc2oc(N)nc2c1 | 0.744% (inactive) | –
COc1ccc(CNC(=O)C(=O)N2CCC3(CC2)OCCN3S(=O)(=O)c2ccc(C)cc2)cc1 | -16.3% (inactive) | –
CCN(/N=C/c1ccccc1)c1cc(=O)n(C)c(=O)[nH]1 | -0.0785% (inactive) | –
C/C(=N\NC(=O)Cc1ccc(Cl)cc1)c1ccccn1 | – | 1.46 µM (active)
CCOC(=O)C1CCN(c2csc3ccc(C)cc3c2=O)CC1 | 4.08% (inactive) | –
COc1ccc(Cl)cc1NS(=O)(=O)c1cccc(C(=O)NCC2CCCO2)c1 (stereo not drawn) | -18.3% (inactive) | –
O=C(NNC(=S)NC1CCCCC1)c1ccccc1Cl | -16.4% (inactive) | –
Cc1ccc(NC(=O)Cn2c(C)csc2=O)cc1 | 5.41% (inactive) | –
COc1ccc(NS(=O)(=O)c2ccc(NC(=O)c3ccc(N(C)S(C)(=O)=O)cc3)cc2)cc1 | – | 8.2 µM (active)
CC(=O)NC(Cc1ccccc1)C(=O)NC1CCN(c2ncccc2[N+](=O)[O-])CC1 (stereo not drawn) | 5.47% (inactive) | –
COc1ccc(S(=O)(=O)NCCSc2nnnn2-c2ccccc2)cc1 | -21.7% (inactive) | –
COc1ccc(-c2cn3nc(N4CCC(C(=O)Nc5cccc(C)c5C)CC4)sc3n2)cc1 | – | 20.6 µM (active)

SMILES | activity change, negative = growth inhibition | Potency
Cc1ccccc1OCC(=O)N(Cc1cccc(F)c1)C1CCS(=O)(=O)C1 (stereo not drawn) | -7.07% (inactive) | –
COc1cccc(N2CC(NS(=O)(=O)c3ccc(Cl)cc3)CC2=O)c1 (stereo not drawn) | -12.5% (inactive) | –
Cc1nnc(SCC(=O)N/N=C/c2cn(-c3ccccc3)nc2-c2ccc(F)cc2)n1-c1ccccc1 | -12.7% (inactive) | –
Cc1ccc(C(=O)NC(=S)Nc2ccccc2C)cc1 | -10.1% (inactive) | –
COc1ccc(C2=NN(C(=O)c3cccnc3)C(c3ccccc3)C2)cc1 (stereo not drawn) | -8.32% (inactive) | –
S=c1[nH]c(-c2cccs2)cn1-c1ccccc1 | -5.38% (inactive) | –
Cc1ccc(C)c(NC(=O)CCC(=O)N/N=C2/CC(=O)CC(C)(C)C2)c1 | -5.64% (inactive) | –
CCc1ccc(NS(=O)(=O)c2ccc3[nH]cc(C(=O)NCCc4cccc(C)c4)c(=O)c3c2)cc1 | -27.2% (inactive) | –
O=c1c(CN2CCOc3ccc(CN4CCC(Oc5cccnc5)CC4)cc3C2)coc2ccccc12 | 0.59% [at 9.04 µM] (inactive) | –
O=C(Cn1cnc2c(oc3ccccc32)c1=O)Nc1ccc(OC(F)(F)F)cc1 | -14.7% (inactive) | –
O=C(Nc1c2c(nn1-c1cccc(Cl)c1)CS(=O)(=O)C2)c1cccs1 | 4.51% (inactive) | –
Cc1ccn2c(=O)c(C(=O)NCCC3=CCCCC3)c(O)nc2c1 | – | 23.1 µM (active)
COc1ccc(S(=O)(=O)NNC(=O)Nc2ccc(C)cc2)c(OC)c1 | -12.3% (inactive) | –
COc1ccccc1N1CCN(C(=O)c2ccc(S(=O)(=O)N3CCCCC3)cc2)CC1 | – | 23.1 µM (active)
C=CCN(CC=C)S(=O)(=O)c1ccc(C(=O)Nc2nc3c(s2)CCc2ccccc2-3)cc1 | – | 16.4 µM (active)
CCc1cccc(C)c1Nc1c(-c2ccc(N(C)C)cc2)nc2ncccn12 | – | 10.3 µM (active)
COc1ccc(CCNC(=O)CSc2nc3[nH]ncc3c(=O)n2-c2cccc(C(F)(F)F)c2)cc1OC | 4.43% (inactive) | –
COc1ccccc1C1C2=C(COC2=O)Nc2cc3c(cc21)OCO3 (stereo not drawn) | – | inactive
CC(CC(=O)O)C(=O)c1ccc(Cl)c([N+](=O)[O-])c1 (stereo not drawn) | -1.52% (inactive) | –
CCOCCCn1c(SCC(=O)Nc2ccc(CC)cc2)nc2ccccc2c1=O | – | 14.6 µM (active)
